RORg inh: qHTS for inhibitors of ROR gamma transcriptional activity; Nuclear receptor ROR-gamma (Mus musculus), P51450; Drosophila S2 Gal4-RORgamma UAS-luciferase reporter, 20 h; Potency, µM (titrated, usually from 53.6 µM), most hits filed as inhibitors; actives 5.4% (n = 310,000); AID 2551, 2010; note: nearly all actives have a fitted effect of over 60% in size
Target sequence (P51450 whole entry, looked up, the tested form may be a part): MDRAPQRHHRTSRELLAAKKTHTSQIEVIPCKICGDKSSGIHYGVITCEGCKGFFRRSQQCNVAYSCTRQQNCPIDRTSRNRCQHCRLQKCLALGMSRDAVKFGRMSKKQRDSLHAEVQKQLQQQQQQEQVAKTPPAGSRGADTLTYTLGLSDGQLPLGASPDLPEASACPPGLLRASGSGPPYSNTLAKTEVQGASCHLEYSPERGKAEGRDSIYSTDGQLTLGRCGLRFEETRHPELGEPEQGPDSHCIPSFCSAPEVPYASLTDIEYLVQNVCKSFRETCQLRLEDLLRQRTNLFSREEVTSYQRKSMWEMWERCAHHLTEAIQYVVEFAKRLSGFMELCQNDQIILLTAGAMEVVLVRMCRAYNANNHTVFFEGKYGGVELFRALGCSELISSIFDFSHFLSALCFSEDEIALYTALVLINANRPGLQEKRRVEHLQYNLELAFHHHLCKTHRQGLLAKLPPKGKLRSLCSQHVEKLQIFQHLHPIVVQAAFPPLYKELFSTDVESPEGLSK
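Compounds are pin-transferred onto Drosophila Schneider cells expressing a copper-inducible Gal4–ROR gamma transactivation domain fusion. After 1 hr, copper sulfate is added to 700 uM final; luciferase is read 20 hr later.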
IL-1B inflam inh: qHTS for Inhibitors of Inflammasome Signaling: IL-1-beta AlphaLISA Primary Screen; AID 743279, 2014; activity change, % at 57.5 µM; actives 4.7% (n = 360,000); THP-1 LPS/ATP IL-1B secretion, AlphaLISA, 16 h; active compounds read low; in the data active = activity change below about -50%; inconclusive = mostly about -30% to -49%
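Secreted IL-1B measured by AlphaLISA bead assay after 16 h compound exposure of THP-1 cells; compounds (final up to 57.5 uM) added 1 h before LPS (250 ng/mL) and ATP (1.25 mM) stimulation; lower signal means less secretion.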
TDP1 cell CPT: qHTS for Inhibitors of human tyrosyl-DNA phosphodiesterase 1 (TDP1): qHTS in cells in presence of CPT; chicken DT40 Tdp1-/-;hTDP1 cells + 20 nM CPT, ATP luminescence, 48 h; Potency, µM (highest dose often 46.2 µM), actives largely listed as inhibitors; actives 12% (n = 420,000); AID 686979, 2013; note: nearly all actives have a fitted effect of over 55% in size
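Chicken DT40 Tdp1-/- cells stably complemented with human TDP1 were seeded at 400 cells/well in medium containing 20 nM camptothecin, exposed to pin-transferred compounds, and grown at 37 °C for at least 48 hr. Viability was read as ATP luminescence.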
DT40 TDP1 no CPT: qHTS for Inhibitors of human tyrosyl-DNA phosphodiesterase 1 (TDP1): qHTS in cells in absence of CPT; actives 15% (n = 420,000); DT40 Tdp1-/- hTDP1 cells, no CPT, ATP luminescence, 48 h; Potency, µM (doses to about 46.2 µM), usual class: inhibitors; note: nearly all actives have a fitted effect of over 55% in size
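Camptothecin absent (DMSO only). Human TDP1-complemented DT40 knockout cells, 400 cells/well, 37 °C for minimum 48 hr; ATP measured via CellTiter-Glo, 30 min dark incubation, luminescence.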
Gal4-VP16 FLuc: VP16 counterscreen qHTS for inhibitors of ROR gamma transcriptional activity; Drosophila S2 Gal4-VP16 UAS-luciferase, luminescence, 20 h; Potency, µM (top dose mostly 53.6 µM), hits mostly inhibitors; actives 3.5% (n = 310,000);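 note: Gal4-VP16 expression switched on by copper sulfate through the metallothionein promoter; nearly all actives have a fitted effect of over 50% in size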
LDHA block: qHTS assay for inhibitors of human lactate dehydrogenase. L-lactate dehydrogenase A chain (Homo sapiens), P00338. purified LDHA, NADH/diaphorase-resazurin fluorescence; active compounds read low. activity change, % (values are at about 110 or 230 µM). actives 0.15% (n = 480,000). AID 1347041, 2019; in the data active = activity change below about -30%; inconclusive = mostly about -25% to -30%
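Human LDH5 (2 nM) was incubated with 0.06 mM NADH and 0.2 mM pyruvate for 5 min at room temperature in Tris pH 7.4. Remaining NADH was coupled through diaphorase/resazurin, and resorufin fluorescence was read at 0 and 20 min.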
Numbers stand for hits; – = inactive; ? = inconclusive; · = no result given; [ ] = another dose, or the depositor's remark. Compounds with a hit are over-represented: about 18% of the library has one in this group of screens. Unless noted, calls come from the whole dose curve; as a rule, active = well fitted curve in the direction sought with a large enough effect; inconclusive = small, poorly fitted or top-dose-only effect, or another doubt; inactive = no such curve, though single readings can be large; an effect the other way counts as inactive or inconclusive.

SMILES | RORg inh | IL-1B inflam inh | TDP1 cell CPT | DT40 TDP1 no CPT | Gal4-VP16 FLuc | LDHA block
O=C(Nc1ccn(Cc2ccccc2F)n1)c1ccc(COc2ccc(Br)cc2)cc1 | ? | – | 11.2µM | ? | ? | –
COc1cccc(/C=N/n2c(SC)nnc2-c2ccccc2)c1O | ? | – | 10.3µM | 16.4µM | – | –
CCc1nc(NCc2ccc3c(c2)OCO3)c2oc3ccccc3c2n1 | – | – | 13µM | 18µM | – | –
CCn1c(=O)c2cc(C(=O)Nc3cc(OC)c(OC)c(OC)c3)sc2c2ccccc21 | · | · | 9.2µM | 6.5µM | · | –
CCOC(=O)c1c(OCC)[nH]c2c1cc(O)c1ccccc12 | ? | – | 16µM | 18µM | ? | –
Cc1cc(=O)oc2c(C)c(OCC(=O)N3CCN(c4ccc(F)cc4)CC3)ccc12 | – | – | 23µM | 23µM | – | –
COc1ccc(C(=O)Nc2c(C)cccc2C(C)C)cc1F | · | · | · | · | · | –
Fc1ccc(N2C(=S)SC(=Nc3ccccc3)C2=Nc2ccccc2)cc1 | · | – | ? | ? | · | –
C=CC[C@@H](CC(=O)NCCO)C(=O)N[C@@H](COC(=O)[C@@H](CC=C)CC(=O)OC(C)(C)C)Cc1ccccc1 | · | – | ? | – | · | –
CCN(C(=O)c1cc2cc3ccc(OC)cc3nc2o1)c1cccc(C)c1 | · | · | 23µM | 16µM | · | –
O=C(c1ccc(C(F)(F)F)cc1)C1CCCN(C(=O)CCn2cncn2)C1 (stereo unspecified) | – | – | – | – | – | –
O=C(NC(=S)Nc1ccc(CN2CCOCC2)cc1)c1ccc([N+](=O)[O-])cc1Cl | 7.9µM | – | – | 26µM | ? | –
NC(=O)NNC(=S)Nc1ccc(Cl)cc1Cl | · | · | · | · | · | –
CCCOc1nc2ccccc2nc1N1CCC(C(N)=O)CC1 | · | · | · | · | · | –
Cc1ccc(N=c2ssnc2Cl)cc1 | 12.6µM | – | 5.8µM | 3.66µM | ? | –
Cc1cc(NC(=O)CN2CCN(C(=O)c3ccc(Br)cc3)CC2)no1 | · | · | · | · | · | –
Fc1ccccc1CNCCN1CCCC1 | · | · | · | · | · | –
CC(C)CCNC(=O)c1cnn2c(C(F)(F)F)cc(-c3ccco3)nc12 | – | – | 11µM | 32µM | – | –
O=C(Nc1ccccc1)N1CCN(Cc2ccc(Cl)cc2)CC1 | – | – | ? | ? | – | –
Cc1ccc(NC(=O)CCC(=O)N2CCSc3ccccc32)cc1Cl | · | · | 16.4µM | ? | · | –
COc1ccc(CCNc2nc(-c3ccc(OC)c(OC)c3)cc(C(F)(F)F)n2)cc1OC | · | · | 18µM | ? | · | –
CCC(=O)Nc1ccccc1C(C)(C)C | · | · | · | · | · | –
COC(=O)[C@@H](Cc1ccccc1)NC(=O)NCCc1c[nH]c2ccccc12 | ? | -98 | – | ? | – | –
CCOc1ccccc1C(=O)N[C@H](C(=O)OCc1csc(CC(=O)Nc2ccc(C)cc2)n1)C(C)C | · | ? | 18.4µM | 14.6µM | · | –
NC(=S)N/N=C/c1cc(-c2ccccc2)[nH]c1-c1ccccc1 | · | · | · | · | · | –
CC1=C(C(=O)OC2CCCCC2)C(c2cccnc2)n2nnnc2N1 (stereo unspecified) | – | – | 8.2µM | 11.6µM | 15.8µM | –
O=C(CC1C[C@H](C(=O)N2CCCCC2)[C@@]2(CCc3ccccc3)c3[nH]c4ccccc4c3CCN2C1=O)NCc1ccco1 (stereo partly specified) | · | -60 | 13µM | 21µM | · | –
CC(NC(=O)CCNC(=O)C(C)(C)C)C(=O)NC1CCCC1 (stereo unspecified) | · | · | · | · | · | –
